“And” between values parts separate entries of the source, which are not always exact repeats. Equal entries are not always repeated. Out of some 6,400 compounds screened, about 610 (9.5%) were called active. Rule as the data show it: active = activity change below about -70%; inconclusive = no clear call, values can overlap the other calls; inactive = above that. This excerpt belongs to a sample that is enriched for actives. Where a structure was tested more than once in an assay, its records may differ in their call. Where a SMILES comes first, the peptide text is derived from it.

The experiment can be described thus: Toxoplasma gondii ME49Luc growth in HeLa cells, luciferase, no IFN-y, primary screen (AID 1259421). The following applies: T. gondii ME49Luc in HeLa, 72 h, stronger effect = lower value, concentration not given here.
With `O=c1ccc2cc(O[C@@H]3O[C@H](CO)[C@@H](O)[C@H](O)[C@@H]3O)c(O)cc2o1`, the activity change, negative = inhibition is -0.686% (inactive).

Regarding `CN(C(=O)Cc1ccccc1)C(CN1CCCC1)c1ccccc1` (centres undefined), the activity change, negative = inhibition is 6.5% (inactive).

On to `CCC(CO)NC(=O)C1C=C2c3cccc4c3c(cn4C)CC2N(C)C1` (centres undefined), for which the activity change, negative = inhibition is 0.967% (inactive).

On to `N#CC(O[C@@H]1O[C@H](CO[C@@H]2O[C@H](CO)[C@@H](O)[C@H](O)[C@H]2O)[C@@H](O)[C@H](O)[C@H]1O)c1ccccc1` (some centres undefined), for which the activity change, negative = inhibition is 19% (inactive).

Turning to `C=C(C)C1Cc2c(ccc3c(=O)c4c(oc23)COc2cc(OC)c(OC)cc2-4)O1` (centres undefined), the activity change, negative = inhibition is -1.04% (inactive).

`C[C@]12CC[C@H](O)C[C@H]1CC[C@@H]1[C@@H]2CC[C@]2(C)[C@@](O)(c3ccoc3)CC[C@]12O`: the activity change, negative = inhibition was 2.9% (inactive).

For the compound `CN1CCc2cc3c(cc2C1O)OCO3` (centres undefined), the activity change, negative = inhibition is 7.57% (inactive).

Consider `C[C@H](Cc1ccc(OCC(=O)O)cc1)NC[C@H](O)c1cccc(Cl)c1`, for which the activity change, negative = inhibition is 4.02% (inactive) and 20.9% (inactive).

Regarding `NC(=O)CN1C[C@H](O)CC1=O`, the activity change, negative = inhibition is -40.7% (inactive).

For the compound `C[C@]12CCC3C(CC[C@H]4CC(=O)CC[C@]34C)C1CCC2=O` (some centres undefined), the activity change, negative = inhibition is 1.73% (inactive).

As for `O=C1/C(=C/c2ccccc2)C[C@@]2(O)C3Cc4ccc(O)c5c4[C@@]2(CCN3CC2CC2)[C@H]1O5`, the activity change, negative = inhibition is 1.86% (inactive).

For the compound `OC1CC2CCCC(C1)N2Cc1ccccc1` (centres undefined), the activity change, negative = inhibition was 4.85% (inactive).

Consider `NC(=O)CS(=O)C(c1ccccc1)c1ccccc1` (centres undefined), for which the activity change, negative = inhibition is -1.56% (inactive).

`CC1(C)C(=O)C=C[C@@]2(C)C1C(=O)C(=O)[C@]1(C)C2CC[C@@]2(C)[C@H](c3ccoc3)C[C@H]3O[C@]321` (some centres undefined): the activity change, negative = inhibition was -86.1% (active).

With `N#CC(C#N)=Cc1ccc(O)c(O)c1`, the activity change, negative = inhibition is 10.7% (inactive) and 7.11% (inactive).

On to `COC[C@H]1OC(=O)c2coc3c2[C@@]1(C)C1=C(C3=O)C2CCC(=O)[C@@]2(C)C[C@H]1OC(C)=O` (some centres undefined), for which the activity change, negative = inhibition was -5.28% (inactive).

For `CSCCC(NC(=O)C(Cc1ccccc1)NC(=O)CNC(=O)CNC(=O)C(N)Cc1ccc(O)cc1)C(=O)O` (centres undefined), the activity change, negative = inhibition is 10.2% (inactive).

As for `O=C1NCN(c2ccccc2)C12CCN(CC1COc3ccccc3O1)CC2` (centres undefined), the activity change, negative = inhibition was -3.91% (inactive) and 4.3% (inactive).

In the case of `c1cncc(C2CCCN2)c1` (centres undefined), the activity change, negative = inhibition was 2.36% (inactive).

For the compound `O=c1cccc2n1C[C@H]1CNCC2C1`, the activity change, negative = inhibition is 4.99% (inactive).

As to `Cc1c(C(=O)c2cccc3ccccc23)c2cccc3c2n1[C@@H](CN1CCOCC1)CO3`, the activity change, negative = inhibition is 46.7% (inactive).

As to `CN(C)CCc1ccc(O)cc1`, the activity change, negative = inhibition is 15.3% (inactive) and 3.73% (inactive).

For `N#Cc1ccccc1-c1cc(-c2ccccn2)cn(-c2ccccc2)c1=O`, the activity change, negative = inhibition was 3.7% (inactive).

On to `CCCCCCCCCCCCCC(=O)O[C@@H]1[C@@H](C)[C@@]2(O)[C@@H](C=C(CO)C[C@]3(O)C(=O)C(C)=C[C@@H]23)[C@@H]2C(C)(C)[C@]12OC(C)=O`, for which the activity change, negative = inhibition was -85.6% (active) and -84.7% (active).

Take `O=C(CCCN1CCC2(CC1)C(=O)N(Cc1cccc(F)c1)CN2c1ccccc1)c1ccc(F)cc1`: the activity change, negative = inhibition is 10% (inactive) and -81.6% (active).

Turning to `O=C(NC(=O)c1c(F)cccc1F)Nc1cc(Cl)c(OC(F)(F)C(F)C(F)(F)F)cc1Cl` (centres undefined), the activity change, negative = inhibition was -81.8% (active) and -81.1% (active).

For the compound `C=C(C)[C@@H]1[C@H]2OC(=O)[C@H]1[C@]1(O)C[C@H]3O[C@]34C(=O)O[C@H]2[C@]14C`, the activity change, negative = inhibition is 2.63% (inactive).

Turning to `CCN(CC)CCOC1CCC2(C)C(=CCC3C4CCC(=O)C4(C)CCC32)C1` (centres undefined), the activity change, negative = inhibition is -5.47% (inactive).

For the compound `CN1C2CCC1CC(OC(c1ccccc1)c1ccccc1N)C2` (centres undefined), the activity change, negative = inhibition was 16.3% (inactive).

For the compound `CNCC(O)c1ccc(O)cc1` (centres undefined), the activity change, negative = inhibition was 3.63% (inactive) and 14.9% (inactive).

With `C[C@]12CC[C@H](O)C[C@H]1CC[C@@H]1[C@@H]2CC[C@]2(C)[C@@H](c3ccc(=O)oc3)C[C@H]3OC132` (some centres undefined), the activity change, negative = inhibition was -78.4% (active).

As for `O=C1Nc2ccccc2C2(CCN(CCc3ccc(C(F)(F)F)cc3)CC2)O1`, the activity change, negative = inhibition was 16.5% (inactive) and 18.9% (inactive).

`C/C(=C\c1csc(C)n1)[C@H]1C[C@@H]2O[C@]2(C)CCC[C@H](C)[C@H](O)[C@@H](C)C(=O)C(C)(C)[C@H](O)CC(=O)O1`: the activity change, negative = inhibition was -73.6% (active).

For `FC(F)OC(F)(F)C(F)Cl` (centres undefined), the activity change, negative = inhibition is 2.39% (inactive).

`Cc1cc(C)cc(C(=O)OC2CC3CCC(C2)N3C)c1` (centres undefined): the activity change, negative = inhibition was -12.3% (inactive) and -9.52% (inactive).

Regarding `Cc1c2ccncc2c(C)c2c1[nH]c1ccccc12`, the activity change, negative = inhibition is -83.1% (active).

With `c1cc(Cc2cnc[nH]2)ccn1`, the activity change, negative = inhibition is 4.56% (inactive).

With `C[C@]12CC[C@@H]3c4ccc(OC(=O)N(CCCl)CCCl)cc4CC[C@H]3[C@@H]1CC[C@@H]2OP(=O)(O)O`, the activity change, negative = inhibition was 10.9% (inactive).

As to `C[C@]12C=CC(=O)C=C1CCC1C2CC[C@]2(C)C(=O)CCC12` (some centres undefined), the activity change, negative = inhibition was 3.57% (inactive).

Regarding `C[C@]12CCC3c4ccc(OC(=O)N(CCCl)CCCl)cc4CCC3C1CC[C@@H]2O` (some centres undefined), the activity change, negative = inhibition is -52.4% (inactive).

Turning to `C[C@@]1(CO)[C@H](O)CC[C@@]2(C)[C@H]1CC[C@H]1C[C@@H]3C[C@@]12CC[C@]3(O)CO`, the activity change, negative = inhibition was -87.7% (active).

For the compound `O=C1NC(=O)c2c1c1c3ccccc3n3c1c1c2c2ccccc2n1C1CCC3O1`, the activity change, negative = inhibition was -71.9% (active).

For `CC(=O)O[C@@H]1C[C@@]2(C)[C@H](c3ccoc3)C[C@H]3O[C@]32[C@]2(C)C(=O)C(=O)C3C(C)(C)C(=O)C=C[C@]3(C)C12` (some centres undefined), the activity change, negative = inhibition was -89.9% (active).

On to `O=C(N[C@H]1CN2CCC1CC2)c1cc2cccc(Cl)c2s1`, for which the activity change, negative = inhibition was 25.6% (inactive).

Consider `COC(=O)[C@@H]1C[C@H](OC(C)=O)C(=O)[C@H]2[C@@]1(C)CC[C@H]1C(=O)O[C@H](c3ccoc3)C[C@]21C`, for which the activity change, negative = inhibition is 11.7% (inactive) and 9.72% (inactive).

For the compound `COC(=O)/C=C/C(=O)N[C@@H]1CC[C@@]2(O)[C@H]3Cc4ccc(O)c5c4[C@@]2(CCN3CC2CC2)[C@H]1O5`, the activity change, negative = inhibition is 16.5% (inactive).

In the case of `CCCn1c(C)c(C(=O)c2cccc3ccccc23)c2ccccc21`, the activity change, negative = inhibition was 93.6% (inactive).

For the compound `N#CC(C#N)=Cc1ccc([N+](=O)[O-])c(O)c1`, the activity change, negative = inhibition was -6.99% (inactive).

As for `CC(C)(O)C(=O)Nc1ccc([N+](=O)[O-])c(C(F)(F)F)c1`, the activity change, negative = inhibition is 5.88% (inactive).

Turning to `N[C@@H](Cc1ccc(O)cc1)C(=O)NCC(=O)NCC(=O)O` (H-Tyr-Gly-Gly-OH), the activity change, negative = inhibition is -5.06% (inactive).

On to `C[C@]12CC[C@@H](O)C[C@@H]1CC[C@@H]1[C@@H]2CC[C@]2(C)C(=O)CC[C@@H]12`, for which the activity change, negative = inhibition was 9.11% (inactive).

With `CCN1C[C@]2(COC)CCC(OC)[C@@]34C5C[C@]6(O)[C@H](OC(=O)c7ccc(OC)cc7)C5[C@@](OC(C)=O)(C[C@H]6OC)[C@@H]([C@H](OC)C23)[C@@H]14` (some centres undefined), the activity change, negative = inhibition was -1.07% (inactive).

For `COc1cc([C@@H]2c3cc4c(cc3[C@@H](O)C3COC(=O)C32)OCO4)cc(OC)c1O` (some centres undefined), the activity change, negative = inhibition was -8.26% (inactive).

Regarding `CCCCC(CC)COC(=O)c1ccccc1C(=O)OCC(CC)CCCC` (centres undefined), the activity change, negative = inhibition is 9.98% (inactive).

`C[C@H](N)Cn1ccc2cc(F)c(Cl)cc21`: the activity change, negative = inhibition was 7.22% (inactive).

Take `O=C(Nc1ccncc1)C(=O)c1cn(Cc2ccc(Cl)cc2)c2ccccc12`: the activity change, negative = inhibition was -75.2% (active).

On to `CC1=C[C@H]2[C@]3(O)[C@H](C)[C@@H](O)[C@@]4(O)[C@H]([C@@H]3C=C(CO)C[C@]2(O)C1=O)C4(C)C`, for which the activity change, negative = inhibition was -3.08% (inactive).

On to `NC1=NC(=O)N2CC12` (centres undefined), for which the activity change, negative = inhibition was 6.84% (inactive).

On to `Cc1ccccc1-n1c(CF)nc2ccc(N)cc2c1=O`, for which the activity change, negative = inhibition is 11.5% (inactive).

For the compound `C[C@@H]1O[C@@H](O[C@H]2CC[C@]3(C=O)C4CC[C@]5(C)[C@@H](C6=CC(=O)OC6)CC[C@]5(O)C4CC[C@]3(O)C2)[C@H](O)[C@H](O)[C@H]1O` (some centres undefined), the activity change, negative = inhibition was -76.4% (active).

For the compound `C[C@]12CC[C@H]3[C@@H](CCC4=CC(=O)CC[C@@H]43)[C@@H]1CC[C@@H]2O`, the activity change, negative = inhibition was -79.7% (active).

On to `COc1ccc(OC)c(C(O)C(C)NC(C)(C)C)c1` (centres undefined), for which the activity change, negative = inhibition was 12% (inactive).

As to `CC[C@H]1CN2CCC1C[C@@H]2[C@H](O)c1ccnc2ccc(OC)cc12` (some centres undefined), the activity change, negative = inhibition is 19.4% (inactive).

As for `C/C(=C\c1csc(C)n1)[C@H]1C[C@@H]2O[C@]2(C)CCC[C@H](C)[C@H](O)[C@@H](C)C(=O)C(C)(C)[C@@H](O)CC(=O)O1`, the activity change, negative = inhibition is -66.8% (inactive).

Take `C[C@@H]([C@H](O)c1ccccc1)N(C)C`: the activity change, negative = inhibition was -0.751% (inactive) and -3.37% (inactive).

On to `C[C@]12Cc3cn[nH]c3C[C@@H]1CC[C@@H]1[C@@H]2CC[C@@]2(C)[C@H]1CC[C@]2(C)O`, for which the activity change, negative = inhibition is -3.74% (inactive).

With `C[C@@H]1C[C@@H]([C@H](O)CC2CC(=O)NC(=O)C2)C(=O)[C@@H](C)C1`, the activity change, negative = inhibition is -81.3% (active) and -84.7% (active).

For the compound `CN1C2C[C@H](OC(=O)[C@H](CO)c3ccccc3)C[C@@H]1[C@@H](O)C2`, the activity change, negative = inhibition is 6.31% (inactive).

In the case of `CCC(=O)O[C@H]1CCC2C3CCC4=CC(=O)CC[C@]4(C)C3CC[C@@]21C` (some centres undefined), the activity change, negative = inhibition is -76.8% (active) and -88.9% (active).

Consider `Clc1ccc(C2=CCCC3CCC2N3)cn1` (centres undefined), for which the activity change, negative = inhibition is 12.4% (inactive) and -82.3% (active).

For `CC[C@@H]1[C@@H](C)O[C@@](O)([C@@H](C)[C@H](O)[C@H](C)[C@H]2OC(=O)/C=C/C=C/[C@H](C)[C@H]([C@@H](C)[C@@H](O)[C@H](C)[C@@]3(O)C[C@@H](O[C@H]4C[C@H](O)[C@H](O)[C@H](C)O4)[C@H](CC)[C@@H](C)O3)OC(=O)/C=C/C=C/[C@H]2C)C[C@H]1O[C@H]1C[C@H](O)[C@H](O)[C@H](C)O1`, the activity change, negative = inhibition is -83.6% (active).

On to `CN1C(=O)[C@@H](NC(=O)c2cc3ccccc3[nH]2)N=C(c2ccccc2)c2ccccc21`, for which the activity change, negative = inhibition is -59.5% (inactive).

For `C[C@H]1CCC/C=C/[C@@H]2C[C@H](O)C[C@H]2[C@H](O)/C=C/C(=O)O1`, the activity change, negative = inhibition was -94.5% (active).

For `C[C@]12CCC(=O)C=C1CCC1C2CC[C@@]2(C)C1CC[C@H]2O` (some centres undefined), the activity change, negative = inhibition is 2.85% (inactive).

The record behind these values is PubChem BioAssay AID1259421 (Broad Institute, 2018).
